For nine compounds, Potency results are on record in PubChem BioAssay (Tox21).

“And” between values parts separate entries of the source, which are not always exact repeats. Equal entries are not always repeated. Results filed as inconclusive are left out. Some structures have more than one record in an assay (separate samples or runs), and their calls can disagree. The source made the active and inactive calls. Unless noted, the call rests on the fitted dose curve.

Assay [1] is described as follows: Nuclear factor erythroid 2-related factor 2/antioxidant responsive element (Nrf2/ARE) small molecule agonists: qHTS cell viability counter screen in human keratinocytes (AID 1919968; active means well fitted curve in the direction sought with a large enough effect in the repeat runs; an effect the other way counts as inactive or inconclusive; further: nearly all actives have a fitted effect of over 55% in size; further: potency means the concentration at half of the fitted maximal effect). The essentials:
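KeratinoSens HaCaT cells, 1,500/well, preincubated 5 h, then exposed to compounds in DMSO for 23 h at 37 C/5% CO2. Viability read as CellTiter-Fluor fluorescence after 1 h, in the same wells as the ARE-luciferase read.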

Assay [2] is described as follows: Nuclear factor erythroid 2-related factor 2/antioxidant responsive element (Nrf2/ARE) small molecule agonists: luciferase reporter gene qHTS assay in human keratinocytes (AID 1919969). Further: nearly all actives have a fitted effect of over 35% in size. Further: potency means the concentration at half of the fitted maximal effect.
The target of assay [3] is Gonadotropin-releasing hormone receptor (Homo sapiens) (UniProt P30968). Description: Human gonadotropin-releasing hormone receptor (GnRHR) small molecule agonists, calcium flux assay in GnRHR-HEK293 cells (AID 1920063). Further: nearly all actives have a fitted effect of over 35% in size. The essentials:
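HEK293 cells stably expressing human GnRHR were dye-loaded for 1 h at 37 C. Compound was added in agonist mode and fluorescence (Ex/Em 480/540) recorded kinetically for 3 min. Fifteen concentrations, triplicates.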

Assay [4] addresses KiSS-1 receptor (Homo sapiens) (UniProt Q969F8). Briefly: Human kisspeptin (KISS1R) small molecule agonists, calcium flux assay in KISS1R-HEK293 cells (AID 1920064; active means well fitted curve in the direction sought with a large enough effect in the repeat runs; an effect the other way counts as inactive or inconclusive). The essentials: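 HEK293 cells stably expressing human KISS1R were loaded with calcium dye for 1 h at 37 C, then given compound; fluorescence (Ex/Em 480/540) was read kinetically for 3 min. Fifteen concentrations, triplicate.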

A short description of assay [5]: G protein-coupled receptor (GPCR) small molecule agonists, calcium flux assay: HEK293 wild type cell line counter screen (AID 1920065). The essentials: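 Wild-type HEK293 cells plated 18 h, loaded with calcium dye 1 h at 37 C, then compounds added in agonist mode (ATP as positive control). Kinetic fluorescence Ex/Em 480/540 recorded 3 min at 1 sec intervals; 15 concentrations, triplicate.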

The nature of assay [6]: p53 small molecule agonists, cell-based qHTS assay with rat liver microsomes (AID 1963578). The essentials:
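Each plate received p53RE-bla cells, then compound, then rat liver microsomes and NADPH (both 0.5 mg/mL final). Plates were held 16 h at 37 C, and beta-lactamase activity was detected with LiveBLAzer over 2 h.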

Assay [7] is described as follows: p53 small molecule agonists, cell-based qHTS assay with rat liver microsomes: qHTS cell viability counter screen (AID 1963580). Further: nearly all actives have a fitted effect of over 45% in size. The essentials: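 Intracellular ATP, by CellTiter-Glo luminescence, defines viability. HCT-116 p53RE-bla cells, 4,000 per well, were compound-treated in the presence of rat liver microsomes and NADPH for 16 h at 37 C.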
A short description of assay [8]: p53 small molecule agonists, cell-based qHTS assay (AID 1963582; active means well fitted activation curve with a large enough effect in the signal ratio in the repeat runs, not every such curve was filed as active; the % refers to the signal ratio; further: potency means the concentration at half of the fitted maximal effect). The essentials:
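p53RE-bla reporter cells, compounds added in DMSO after 5 h plating, incubated 16 h at 37 C. Beta-lactamase read via 2 h room-temperature LiveBLAzer B/G FRET substrate, fluorescence intensity.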

The target of assay [9] is 5-hydroxytryptamine receptor 2A (Homo sapiens) (UniProt P28223). Description: 5-hydroxytryptamine receptor 2A (HTR2A) small molecule antagonists, cell-based qHTS assay (AID 1963586). Further: nearly all actives have a fitted effect of over 45% in size. Further: potency means the concentration at half of the fitted maximal effect. The essentials: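 Antagonist-mode intracellular calcium assay: DOI (4 nM) added after 5 min compound pre-incubation at room temperature to dye-loaded HTR2A-CHO cells. Fluorescence followed for 3 min, sampled every second.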
Sequence of 5-hydroxytryptamine receptor 2A (Homo sapiens) (P28223 whole entry, looked up): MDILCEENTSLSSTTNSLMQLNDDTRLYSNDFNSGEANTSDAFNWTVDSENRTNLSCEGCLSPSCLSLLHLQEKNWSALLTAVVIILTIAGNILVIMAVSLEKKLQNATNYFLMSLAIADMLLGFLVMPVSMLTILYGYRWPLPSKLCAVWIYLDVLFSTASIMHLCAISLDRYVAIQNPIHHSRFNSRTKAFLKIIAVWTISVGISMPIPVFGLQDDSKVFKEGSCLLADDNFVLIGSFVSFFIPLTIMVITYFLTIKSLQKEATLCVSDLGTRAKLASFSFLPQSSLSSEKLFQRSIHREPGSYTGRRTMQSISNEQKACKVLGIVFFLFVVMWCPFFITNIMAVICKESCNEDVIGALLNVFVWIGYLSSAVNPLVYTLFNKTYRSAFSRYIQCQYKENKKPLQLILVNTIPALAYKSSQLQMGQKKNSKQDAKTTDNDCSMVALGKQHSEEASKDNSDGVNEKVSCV

The target is the same in assay [10]. Description: 5-hydroxytryptamine receptor 2A (HTR2A) small molecule agonists, cell-based qHTS assay (AID 1963587). Further: nearly all actives have a fitted effect of over 30% in size. The essentials: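 Kinetic calcium-flux fluorescence (2 min, 1 sec intervals) after compound addition in agonist mode. HTR2A-CHO cells were cultured 18 h, then dye-loaded 1 h at 37 C.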
Assay [11] concerns the target Muscarinic acetylcholine receptor M1 (Homo sapiens) (UniProt P11229). Description: Cholinergic receptor muscarinic 1 (CHRM1) small molecule antagonists, cell-based qHTS assay (AID 1963588). Further: nearly all actives have a fitted effect of over 40% in size. The essentials: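 CHRM1-CHO calcium-flux assay, antagonist mode. Cells were seeded 18 h, dye-loaded 1 h at 37 C and given compound for 5 min at RT, then acetylcholine was added at 50nM. FDSS fluorescence was read 3 min; 15 concentrations, three runs.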

Assay [12] can be described thus: cAMP Responsive Elements (CRE) small molecule agonists, cell-based qHTS assay (AID 1963590). The essentials:
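CRE-bla HEK 293T cells, 2,000/well in DMEM with 10% dialyzed FBS and 25 mM HEPES, pre-incubated 18 h at 37 C, then exposed to compound 3 h at 37 C. Beta-lactamase reporter read with LiveBLAzer B/G FRET substrate after 2 h at room temperature.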

The target of assay [13] is Beta-2 adrenergic receptor (Homo sapiens) (UniProt P07550). Description: Adrenergic beta2 receptor (ADRB2) small molecule antagonists, cell-based qHTS assay (AID 1963592). Further: series mostly up to about 92 µM; nearly all actives have a fitted effect of over 50% in size. The essentials:
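Cells (CHO, stable ADRB2 overexpression) incubated 18-20hr at 37C; compounds added from DMSO; agonist mix (1nM isoproterenol, 100uM IBMX, 25uM Ro-20-1724) added; 0.5hr RT; d2-cAMP and anti-cAMP-cryptate added; 1hr RT; 665/615 nm read.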

In assay [14] the target is D(2) dopamine receptor (Homo sapiens) (UniProt P14416). Description: Dopamine D2 receptor (DRD2) small molecule agonists, cell-based qHTS assay (AID 1963594). Further: nearly all actives have a fitted effect of over 35% in size. The essentials:
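cAMP accumulation in DRD2-HEK293 cells measured by HTRF after 1 h detection; compounds added 10 min before NKH477 (200nM […]) forskolin-analogue stimulation, 30 min at room temperature, with Ro20-1724 present at 0.1 mM final.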

Assay [15] in a line: p53 small molecule agonists, cell-based qHTS assay with human liver microsomes: qHTS cell viability counter screen (AID 1963579). Further: nearly all actives have a fitted effect of over 45% in size. The essentials:
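Tox21 library compounds, delivered from DMSO stocks, were tested on p53RE-bla cells together with 0.5 mg/mL human liver microsomes and 0.5 mg/mL NADPH (final) over 16 h at 37 C; CellTiter-Glo luminescence served as the cytotoxicity measure.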

Assay [16] can be described thus: p53 small molecule agonists, cell-based qHTS assay: qHTS cell viability counter screen (AID 1963581). Further: nearly all actives have a fitted effect of over 45% in size. Further: potency means the concentration at half of the fitted maximal effect. The essentials: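 p53RE-bla HCT-116 cells, compounds added 5 h after plating and incubated 16 h at 37 C. Cytotoxicity measured in the same wells as intracellular ATP by CellTiter-Glo luminescence after 30 min at room temperature.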
Assay [17] addresses Muscarinic acetylcholine receptor M1 (Homo sapiens) (UniProt P11229). Description: Cholinergic receptor muscarinic 1 (CHRM1) small molecule agonists, cell-based qHTS assay (AID 1963589). Further: nearly all actives have a fitted effect of over 35% in size. The essentials: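 CHO cells stably expressing human CHRM1 were loaded with calcium dye for 1 h at 37 C, then compound was added in agonist mode. Intracellular calcium fluorescence was followed kinetically at 1 s intervals. Fifteen concentrations were tested in three independent runs.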

A short description of assay [18]: cAMP Responsive Elements (CRE) small molecule antagonists, cell-based qHTS assay (AID 1963591; active means well fitted inhibition curve with a large enough effect in the signal ratio in the repeat runs, not every such curve was filed as active; the % refers to the signal ratio). The essentials: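 CRE-bla HEK293T cells plated 18 h, then given compound plus NKH477 at 0.25 uM final for 3 h at 37C. Beta-lactamase reporter read with LiveBLAzer B/G FRET substrate after 2 h at room temperature.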
Assay [19] deals with Beta-2 adrenergic receptor (Homo sapiens) (UniProt P07550). Description: Adrenergic beta2 receptor (ADRB2) small molecule agonists, cell-based qHTS assay (AID 1963593).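 Further: CHO cells stably overexpressing human ADRB2.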 The essentials:
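CHO cells stably over-expressing ADRB2 were plated overnight at 37C, then dosed with compounds plus a stimulation mix containing 100uM IBMX and 25uM Ro-20-1724 for 0.5hr at room temperature. cAMP was measured by HTRF competition, 1hr.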

For assay [20], the target named is D(2) dopamine receptor (Homo sapiens) (UniProt P14416). Briefly: Dopamine D2 receptor (DRD2) small molecule antagonists, cell-based qHTS assay (AID 1963595; active means well fitted inhibition curve with a large enough effect in the signal ratio in the repeat runs, with a control signal flat; the % refers to the signal ratio; further: potency means the concentration at half of the fitted maximal effect). The essentials: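 HEK293 cells stably expressing DRD2 were preincubated with 0.1 mM Ro20-1724, then with compound for 10 min at room temperature. Cells were stimulated with 200 nM NKH477 plus 12 nM quinpirole for 30 min, and cAMP was read by HTRF.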
Sequence of D(2) dopamine receptor (Homo sapiens) (P14416 whole entry, looked up): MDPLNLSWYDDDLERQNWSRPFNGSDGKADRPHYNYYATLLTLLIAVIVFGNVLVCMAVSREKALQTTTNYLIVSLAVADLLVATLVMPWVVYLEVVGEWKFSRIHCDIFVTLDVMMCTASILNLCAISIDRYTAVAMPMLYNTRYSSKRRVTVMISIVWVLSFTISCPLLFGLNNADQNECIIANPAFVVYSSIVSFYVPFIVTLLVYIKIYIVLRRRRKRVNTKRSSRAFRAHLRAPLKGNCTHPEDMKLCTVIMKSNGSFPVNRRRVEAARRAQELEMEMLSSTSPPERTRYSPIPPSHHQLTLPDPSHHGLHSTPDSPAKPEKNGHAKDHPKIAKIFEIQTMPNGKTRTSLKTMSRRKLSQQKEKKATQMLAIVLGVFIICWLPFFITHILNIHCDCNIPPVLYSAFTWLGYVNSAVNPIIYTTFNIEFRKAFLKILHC

Sequence of Muscarinic acetylcholine receptor M1 (Homo sapiens) (P11229 whole entry, looked up): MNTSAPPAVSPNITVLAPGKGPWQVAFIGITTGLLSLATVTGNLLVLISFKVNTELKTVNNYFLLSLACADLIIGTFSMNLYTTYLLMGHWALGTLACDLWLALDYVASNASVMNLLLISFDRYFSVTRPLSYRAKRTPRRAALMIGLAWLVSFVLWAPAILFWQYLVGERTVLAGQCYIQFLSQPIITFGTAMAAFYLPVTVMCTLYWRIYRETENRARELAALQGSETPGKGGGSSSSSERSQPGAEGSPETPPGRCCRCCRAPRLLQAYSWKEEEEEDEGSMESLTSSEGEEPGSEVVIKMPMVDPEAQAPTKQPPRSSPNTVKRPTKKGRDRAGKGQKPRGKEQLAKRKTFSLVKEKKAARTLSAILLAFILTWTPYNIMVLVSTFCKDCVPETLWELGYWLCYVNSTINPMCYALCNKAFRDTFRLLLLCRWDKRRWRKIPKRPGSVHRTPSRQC
Sequence of KiSS-1 receptor (Homo sapiens) (Q969F8 whole entry, looked up): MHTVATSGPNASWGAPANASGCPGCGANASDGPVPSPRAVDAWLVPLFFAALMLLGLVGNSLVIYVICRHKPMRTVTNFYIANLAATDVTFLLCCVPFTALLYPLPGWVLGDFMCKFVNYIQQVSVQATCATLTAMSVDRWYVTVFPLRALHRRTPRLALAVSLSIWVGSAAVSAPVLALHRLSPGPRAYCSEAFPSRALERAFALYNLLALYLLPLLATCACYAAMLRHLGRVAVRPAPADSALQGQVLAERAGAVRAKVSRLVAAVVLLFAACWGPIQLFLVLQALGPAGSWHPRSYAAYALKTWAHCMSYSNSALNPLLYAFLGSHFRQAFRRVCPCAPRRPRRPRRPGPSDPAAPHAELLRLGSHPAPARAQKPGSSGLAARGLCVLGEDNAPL
Sequence of Beta-2 adrenergic receptor (Homo sapiens) (P07550 whole entry, looked up): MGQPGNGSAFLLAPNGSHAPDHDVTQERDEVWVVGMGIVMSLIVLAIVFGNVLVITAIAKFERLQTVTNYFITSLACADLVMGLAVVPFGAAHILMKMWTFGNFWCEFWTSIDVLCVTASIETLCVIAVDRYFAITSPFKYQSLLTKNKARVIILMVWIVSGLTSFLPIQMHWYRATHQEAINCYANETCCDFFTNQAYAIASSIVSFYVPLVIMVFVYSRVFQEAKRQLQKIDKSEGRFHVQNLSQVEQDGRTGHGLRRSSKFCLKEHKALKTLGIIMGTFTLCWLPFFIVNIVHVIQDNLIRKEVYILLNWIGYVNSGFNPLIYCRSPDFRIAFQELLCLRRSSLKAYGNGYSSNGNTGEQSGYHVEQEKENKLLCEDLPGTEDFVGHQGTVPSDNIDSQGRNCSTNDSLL
Sequence of Gonadotropin-releasing hormone receptor (Homo sapiens) (P30968 whole entry, looked up): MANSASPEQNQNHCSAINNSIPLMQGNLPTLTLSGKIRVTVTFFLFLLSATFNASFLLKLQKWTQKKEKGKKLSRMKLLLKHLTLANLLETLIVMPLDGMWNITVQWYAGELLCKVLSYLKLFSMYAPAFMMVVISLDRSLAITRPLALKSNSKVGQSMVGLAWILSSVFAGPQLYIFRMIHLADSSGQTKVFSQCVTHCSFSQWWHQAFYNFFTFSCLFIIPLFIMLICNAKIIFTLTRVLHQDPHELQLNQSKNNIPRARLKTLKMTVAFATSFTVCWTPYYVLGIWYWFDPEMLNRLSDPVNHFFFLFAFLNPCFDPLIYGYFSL

For `O=C/C=C/c1ccco1`, the Potency result in assay [1], in assay [2], in [3], in assay [4], in assay [5] and in assay [6] was “inactive” throughout. Besides, the Potency result in [7], in assay [8], in assay [9], in assay [10], in [11] and in assay [12] was “inactive” each time. For the same compound, the Potency entry in [13] and in assay [14] was “inactive” each time.
Consider `CC[N+](=O)[O-]`, for which the Potency entry in [1], in assay [2], in assay [3], in [4], in assay [5] and in [15] was “inactive” in each case. Further, the Potency result in assay [7], in assay [16], in [8], in assay [9], in assay [10] and in [11] was “inactive” in each case. For the same compound, the Potency entry in assay [17], in assay [12], in [18], in [19] and in assay [14] was “inactive” throughout.
For the compound `CCCCOC(=O)CCC(=O)OCCCC`, the Potency entry in assay [1], in assay [2], in assay [3], in assay [4], in assay [5] and in assay [6] was “inactive” throughout. Moreover, the Potency result in [16], in assay [8], in assay [9], in [10], in [11] and in assay [12] was “inactive” in each case. Also, the Potency result in assay [18], in assay [13] and in assay [14] was “inactive” each time.
Regarding `C=CC(=O)OCC(CC)(COC(=O)C=C)COC(=O)C=C`, the Potency in [1] is 6.28 µM (active) and 12.2 µM (active); in assay [2], 2.8 µM (active) and 6.11 µM (active); in assay [16], 26.4 µM (active); in assay [20], “inactive and 48.6 µM (active)”. Further, the Potency result in assay [3], in assay [4], in [5], in [6], in assay [10] and in assay [11] was “inactive” each time. In [14], the Potency entry was “inactive”.
For `Cc1ccc(OP(=O)(Oc2ccc(C)cc2)Oc2ccc(C)cc2)cc1`, the Potency entry in [1], in [3], in [4], in assay [5], in [7] and in assay [8] was “inactive” in each case. Besides, the Potency entry in assay [9], in assay [10], in assay [17], in assay [12], in assay [18] and in assay [13] was “inactive” throughout. The Potency result in assay [19], in assay [14] and in assay [20] was “inactive” in each case. For the same compound, in assay [2], the Potency was 61 µM (active) and inactive.
Turning to `ClCc1cccnc1`, the Potency result in assay [1], in [2], in [3], in assay [4], in assay [5] and in [15] was “inactive” each time. Moreover, the Potency result in [7], in [16], in assay [8], in assay [9], in assay [10] and in assay [11] was “inactive” in each case. The Potency entry in [17], in assay [12], in assay [18], in assay [13], in [14] and in [20] was “inactive” throughout.
Take `Oc1ccc(C(c2ccc(O)cc2)(C(F)(F)F)C(F)(F)F)cc1`: the Potency is 38.4 µM (active) and 54.5 µM (active) in assay [1]; 37.5 µM (active) in [9]. The Potency result in assay [2], in assay [3], in [4], in assay [5], in assay [6] and in assay [11] was “inactive” each time. For the same compound, the Potency entry in assay [17], in [14] and in assay [20] was “inactive” each time.
With `CCOC(=O)C1(c2ccccc2)CCN(CCC(C#N)(c2ccccc2)c2ccccc2)CC1`, the Potency entry in [1], in assay [2], in assay [3], in [4], in assay [5] and in assay [6] was “inactive” in each case. The Potency result in [16], in assay [10], in [11], in assay [17], in [12] and in [18] was “inactive” in each case. Further, the Potency result in assay [13], in assay [19] and in [20] was “inactive” in each case. Further, the Potency in assay [8] was 7.93 µM (active); in [9], 0.13 µM (active).
For `COP(=O)(OC)C(O)C(Cl)(Cl)Cl` (stereo not given), the Potency result in assay [1], in assay [3], in assay [4], in assay [5], in assay [15] and in [7] was “inactive” each time. Also, the Potency result in assay [16], in assay [8], in [10], in [11], in [12] and in assay [13] was “inactive” throughout. Moreover, the Potency entry in assay [19] and in assay [14] was “inactive” each time. For the same compound, the Potency in [2] was 43.7 µM (active) and 61.1 µM (active) and inactive; in assay [9] it was “inactive and 8.39 µM (active)”.
